{"source": "the supplement of paper PMC12669032", "data": [{"system": "Bacteroides stercoris", "experiment": "growth AUC relative to DMSO control (median of replicates) (fraction); higher = more growth (less inhibition), active = hit call of the paper", "conditions": "20 µM; 24 h;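 active = AUC reduced over 20% with Padj below 0.05 in at least 2 of 3 replicates; inactive = otherwise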", "procedure,_shortened": "(§1)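 Each value is the median of three biological replicates, grown on separate days, of a gut bacterial monoculture incubated anaerobically at 37 °C in mGAM with 20 µM compound (1% DMSO). Cultures started at OD600 0.05 and were read at OD600 hourly for 24 h, with the minimum OD set to 0. Area under the growth curve was normalised to the plate median of solvent-only wells, or to row and column medians on the industrial chemical plate.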", "values": [{"smiles": "C=CCOC(Cn1ccnc1)c1ccc(Cl)cc1Cl.O=S(=O)(O)O", "note": "(stereo not drawn)", "growth AUC": "0.994 (inactive)"}, {"smiles": "c1ccc(-c2ccccc2)cc1", "growth AUC": "1.22 (inactive)"}, {"smiles": "CCOC(=O)C(SP(=S)(OC)OC)c1ccccc1", "note": "(stereo not drawn)", "growth AUC": "0.986 (inactive)"}, {"smiles": "Nc1nc(N)nc(Cl)n1", "growth AUC": "1.16 (inactive)"}, {"smiles": "NC(=O)/N=C1/SCCN1Cc1ccc(Cl)nc1", "growth AUC": "1.04 (inactive)"}, {"smiles": "CON(C)C(=O)Nc1ccc(Br)c(Cl)c1", "growth AUC": "0.958 (inactive)"}, {"smiles": "CC(C)C(C(=O)OC(C#N)c1cccc(Oc2ccccc2)c1)c1ccc(OC(F)F)cc1", "note": "(stereo not drawn)", "growth AUC": "1.08 (inactive)"}, {"smiles": "O=[N+]([O-])c1c(Cl)c(Cl)cc(Cl)c1Cl", "growth AUC": "1.19 (inactive)"}, {"smiles": "Clc1ccc(C2(Cn3cncn3)CC(Br)CO2)c(Cl)c1", "note": "(stereo not drawn)", "growth AUC": "0.921 (inactive)"}, {"smiles": "CC(C)N1C(=O)N(c2ccccc2)CSC1=NC(C)(C)C", "growth AUC": "0.977 (inactive)"}, {"smiles": "CNC1=C(c2cccc(C(F)(F)F)c2)C(=O)C(c2ccccc2)O1", "note": "(stereo not drawn)", "growth AUC": "1.01 (inactive)"}, {"smiles": "CCOP(=S)(OCC)Oc1cc(C)nc(C(C)C)n1", "growth AUC": "0.972 (inactive)"}, {"smiles": "CCOP(=S)(OCC)SCS(=O)(=O)C(C)(C)C", "growth AUC": "0.976 (inactive)"}, {"smiles": "COc1nc(C)nc(NC(=O)NS(=O)(=O)c2ccccc2Cl)n1", "growth AUC": "0.929 (inactive)"}, {"smiles": "CCOP(=S)(OCC)Oc1cnccn1", "growth AUC": "0.979 (inactive)"}, {"smiles": "O=c1[nH]c2c(c(=O)n1C1CCCCC1)CCC2", "growth AUC": "0.925 (inactive)"}, {"smiles": "COC[C@H](C)N(C(=O)CCl)c1c(C)csc1C", "growth AUC": "0.95 (inactive)"}, {"smiles": "CC(C)N(C(=O)CCl)c1ccccc1", "growth AUC": "0.978 (inactive)"}, {"smiles": "ClC1=C(Cl)C2(Cl)C(CBr)CC1(Cl)C2(Cl)Cl", "note": "(stereo not drawn)", "growth AUC": "1.02 (inactive)"}, {"smiles": "COC(=O)COc1cc(Cl)c(Cl)cc1Cl", "growth AUC": "1.01 (inactive)"}, {"smiles": "COP(=S)(OC)Oc1ccc([N+](=O)[O-])c(C)c1", "growth AUC": "0.969 (inactive)"}, {"smiles": "COC(=O)C(C)N(C(=O)c1ccco1)c1c(C)cccc1C", "note": "(stereo not drawn)", "growth AUC": "0.985 (inactive)"}, {"smiles": "Cc1ccc(N(SC(F)(Cl)Cl)S(=O)(=O)N(C)C)cc1", "growth AUC": "1.02 (inactive)"}, {"smiles": "CCOC(=O)CC(SP(=O)(OC)OC)C(=O)OCC", "note": "(stereo not drawn)", "growth AUC": "0.976 (inactive)"}, {"smiles": "COc1cc(OC)nc(NC(=O)NS(=O)(=O)c2ncccc2C(F)(F)F)n1", "growth AUC": "0.908 (inactive)"}, {"smiles": "c1ccc2c(c1)cc1ccc3cccc4ccc2c1c34", "growth AUC": "0.978 (inactive)"}, {"smiles": "CS(=O)(=O)c1cc(C(F)(F)F)ccc1C(=O)c1cnoc1C1CC1", "growth AUC": "0.921 (inactive)"}, {"smiles": "O=C(NC(=O)c1c(F)cccc1F)Nc1ccc(CO/N=C(\\c2ccc(Cl)cc2)C2CC2)cc1", "growth AUC": "0.981 (inactive)"}, {"smiles": "CNC(=O)Oc1cc(C)c(S(C)(=O)=O)c(C)c1", "growth AUC": "0.995 (inactive)"}, {"smiles": "O=C(O)c1ccc(=O)[nH]c1", "growth AUC": "0.972 (inactive)"}, {"smiles": "N#Cc1c[nH]cc1-c1cccc(Cl)c1Cl", "growth AUC": "0.884 (inactive)"}, {"smiles": "CCOP(=S)(OCC)SCS(=O)CC", "note": "(stereo not drawn)", "growth AUC": "1.05 (inactive)"}, {"smiles": "CNC(=O)O/N=C/C(C)(C)S(C)(=O)=O", "growth AUC": "0.973 (inactive)"}, {"smiles": "COc1nc(NC(C)C)nc(NC(C)C)n1", "growth AUC": "0.979 (inactive)"}, {"smiles": "CC(=O)O.CC(=O)O.CC(=O)O.NC(N)=NCCCCCCCCNCCCCCCCCN=C(N)N", "growth AUC": "0.0269 (active)"}, {"smiles": "OCC1C(CO)C2(Cl)C(Cl)=C(Cl)C1(Cl)C2(Cl)Cl", "note": "(stereo not drawn)", "growth AUC": "0.259 (inactive)"}, {"smiles": "Nc1cc(Cl)cc(C(=O)O)c1Cl", "growth AUC": "1.06 (inactive)"}, {"smiles": "N#Cc1nn(-c2c(Cl)cc(C(F)(F)F)cc2Cl)c(N)c1S(=O)C(F)(F)F", "note": "(stereo not drawn)", "growth AUC": "0.95 (inactive)"}, {"smiles": "O=[N+]([O-])c1ccccc1", "growth AUC": "1.13 (inactive)"}]}, {"system": "Bacteroides thetaiotaomicron", "experiment": "growth AUC relative to DMSO control (median of replicates) (fraction); higher = more growth (less inhibition), active = hit call of the paper", "conditions": "20 µM; 24 h", "procedure,_shortened": "as §1", "values": [{"smiles": "C=CCOC(Cn1ccnc1)c1ccc(Cl)cc1Cl.O=S(=O)(O)O", "note": "(stereo not drawn)", "growth AUC": "0.931 (inactive)"}, {"smiles": "c1ccc(-c2ccccc2)cc1", "growth AUC": "0.969 (inactive)"}, {"smiles": "CCOC(=O)C(SP(=S)(OC)OC)c1ccccc1", "note": "(stereo not drawn)", "growth AUC": "0.938 (inactive)"}, {"smiles": "Nc1nc(N)nc(Cl)n1", "growth AUC": "1.01 (inactive)"}, {"smiles": "NC(=O)/N=C1/SCCN1Cc1ccc(Cl)nc1", "growth AUC": "0.978 (inactive)"}, {"smiles": "CON(C)C(=O)Nc1ccc(Br)c(Cl)c1", "growth AUC": "0.998 (inactive)"}, {"smiles": "CC(C)C(C(=O)OC(C#N)c1cccc(Oc2ccccc2)c1)c1ccc(OC(F)F)cc1", "note": "(stereo not drawn)", "growth AUC": "0.987 (inactive)"}, {"smiles": "O=[N+]([O-])c1c(Cl)c(Cl)cc(Cl)c1Cl", "growth AUC": "1.04 (inactive)"}, {"smiles": "Clc1ccc(C2(Cn3cncn3)CC(Br)CO2)c(Cl)c1", "note": "(stereo not drawn)", "growth AUC": "0.961 (inactive)"}, {"smiles": "CC(C)N1C(=O)N(c2ccccc2)CSC1=NC(C)(C)C", "growth AUC": "0.927 (inactive)"}, {"smiles": "CNC1=C(c2cccc(C(F)(F)F)c2)C(=O)C(c2ccccc2)O1", "note": "(stereo not drawn)", "growth AUC": "0.986 (inactive)"}, {"smiles": "CCOP(=S)(OCC)Oc1cc(C)nc(C(C)C)n1", "growth AUC": "1.01 (inactive)"}, {"smiles": "CCOP(=S)(OCC)SCS(=O)(=O)C(C)(C)C", "growth AUC": "1.01 (inactive)"}, {"smiles": "COc1nc(C)nc(NC(=O)NS(=O)(=O)c2ccccc2Cl)n1", "growth AUC": "0.958 (inactive)"}, {"smiles": "CCOP(=S)(OCC)Oc1cnccn1", "growth AUC": "0.985 (inactive)"}, {"smiles": "O=c1[nH]c2c(c(=O)n1C1CCCCC1)CCC2", "growth AUC": "0.978 (inactive)"}, {"smiles": "COC[C@H](C)N(C(=O)CCl)c1c(C)csc1C", "growth AUC": "1 (inactive)"}, {"smiles": "CC(C)N(C(=O)CCl)c1ccccc1", "growth AUC": "0.933 (inactive)"}, {"smiles": "ClC1=C(Cl)C2(Cl)C(CBr)CC1(Cl)C2(Cl)Cl", "note": "(stereo not drawn)", "growth AUC": "1.01 (inactive)"}, {"smiles": "COC(=O)COc1cc(Cl)c(Cl)cc1Cl", "growth AUC": "0.97 (inactive)"}, {"smiles": "COP(=S)(OC)Oc1ccc([N+](=O)[O-])c(C)c1", "growth AUC": "0.99 (inactive)"}, {"smiles": "COC(=O)C(C)N(C(=O)c1ccco1)c1c(C)cccc1C", "note": "(stereo not drawn)", "growth AUC": "0.727 (active)"}, {"smiles": "Cc1ccc(N(SC(F)(Cl)Cl)S(=O)(=O)N(C)C)cc1", "growth AUC": "1.02 (inactive)"}, {"smiles": "CCOC(=O)CC(SP(=O)(OC)OC)C(=O)OCC", "note": "(stereo not drawn)", "growth AUC": "1.01 (inactive)"}, {"smiles": "COc1cc(OC)nc(NC(=O)NS(=O)(=O)c2ncccc2C(F)(F)F)n1", "growth AUC": "1.02 (inactive)"}, {"smiles": "c1ccc2c(c1)cc1ccc3cccc4ccc2c1c34", "growth AUC": "1 (inactive)"}, {"smiles": "CS(=O)(=O)c1cc(C(F)(F)F)ccc1C(=O)c1cnoc1C1CC1", "growth AUC": "1.02 (inactive)"}, {"smiles": "O=C(NC(=O)c1c(F)cccc1F)Nc1ccc(CO/N=C(\\c2ccc(Cl)cc2)C2CC2)cc1", "growth AUC": "0.996 (inactive)"}, {"smiles": "CNC(=O)Oc1cc(C)c(S(C)(=O)=O)c(C)c1", "growth AUC": "0.97 (inactive)"}, {"smiles": "O=C(O)c1ccc(=O)[nH]c1", "growth AUC": "0.984 (inactive)"}, {"smiles": "N#Cc1c[nH]cc1-c1cccc(Cl)c1Cl", "growth AUC": "0.835 (inactive)"}, {"smiles": "CCOP(=S)(OCC)SCS(=O)CC", "note": "(stereo not drawn)", "growth AUC": "1.02 (inactive)"}, {"smiles": "CNC(=O)O/N=C/C(C)(C)S(C)(=O)=O", "growth AUC": "1 (inactive)"}, {"smiles": "COc1nc(NC(C)C)nc(NC(C)C)n1", "growth AUC": "1.02 (inactive)"}, {"smiles": "CC(=O)O.CC(=O)O.CC(=O)O.NC(N)=NCCCCCCCCNCCCCCCCCN=C(N)N", "growth AUC": "0.0154 (active)"}, {"smiles": "OCC1C(CO)C2(Cl)C(Cl)=C(Cl)C1(Cl)C2(Cl)Cl", "note": "(stereo not drawn)", "growth AUC": "0.799 (active)"}, {"smiles": "Nc1cc(Cl)cc(C(=O)O)c1Cl", "growth AUC": "1 (inactive)"}, {"smiles": "N#Cc1nn(-c2c(Cl)cc(C(F)(F)F)cc2Cl)c(N)c1S(=O)C(F)(F)F", "note": "(stereo not drawn)", "growth AUC": "0.986 (inactive)"}, {"smiles": "O=[N+]([O-])c1ccccc1", "growth AUC": "1.03 (inactive)"}]}]}
